# Screens from PubChem.
# Most compounds without a hit are left out; they make up all but 7.9% or so of the library.
# HT1080 IDH1KD tx: qHTS for induction of synthetic lethality in tumor cells producing 2HG: qHTS for the HT-1080-IDH1KD cell line. HT-1080 IDH1 knockdown viability, ATP luminescence, 48 h. Potency, µM (series often up to 46.1 µM), most hits filed as cytotoxic. 360,000 compounds, 2% hits. AID 686971, 2013
#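 Using the IDH1-knockdown HT-1080 line run in the same batch and compound series as the NT line, viability after 48 h at 37 °C was determined by CellTiter-Glo luminescence and expressed as % activity.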
# MCF10A rereplic: A quantitative high throughput screen for small molecules that induce DNA re-replication in MCF 10a normal breast cells; MCF 10A DNA re-replication, Hoechst nuclear intensity, 48 h; Potency, µM (top dose mostly 46.1 µM), most hits filed as activators; 350,000 compounds, 2.9% hits; AID 624296, 2012; note: nearly all actives have a fitted effect of over 50% in size
# SW480 rerep: A quantitative high throughput screen for small molecules that induce DNA re-replication in SW480 colon adenocarcinoma cells; SW480 DNA re-replication, Hoechst DNA content imaging, 48 h; Potency, µM (highest dose often 46.1 µM), hits mostly activators; 340,000 compounds, 1.8% hits; note: nearly all actives have a fitted effect of over 55% in size
#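 Hoechst fluorescence of nuclei (405 nm excitation, 500-530 nm emission) measured by plate-scanning imager after 48 hr compound exposure at 37 C; re-replication scored as increased number of nuclei with elevated intensity.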
# HT1080NT lethal: qHTS for induction of synthetic lethality in tumor cells producing 2HG: qHTS for the HT-1080-NT fibrosarcoma cell line | HT-1080-NT fibrosarcoma viability, CellTiter-Glo ATP luminescence, 48 h | Potency, µM (titrated, usually from 46.1 µM), most hits filed as cytotoxic | 360,000 compounds, 1.6% hits | AID 686970, 2013;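 note: NT is the 2HG producing partner of a matched IDH1 knockdown line; nearly all actives have a fitted effect of over 55% in size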
#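 A 48-hour cytotoxicity screen used HT-1080-NT cells plated 2 hours before compound delivery. ATP-based CellTiter-Glo luminescence measured viability, normalized to DMSO and no-cell controls.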
# KB-V1 MDR tox: qHTS assay for MDR1-selective chemotherapeutics: Primary screen using the drug-selected MDR subline cells KB-V1. KB-V1 MDR cells viability, CellTiter-Glo, 72 h. Potency, µM (series often up to 46.1 µM), usual class: cytotoxic. 400,000 compounds, 3.4% hits. AID 1347076, 2019; note: nearly all actives have a fitted effect of over 60% in size
#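 Luminescent ATP read-out (CellTiter-Glo, 10 min) measures survival of drug-selected KB-V1 MDR cells after 72 h, 37 degrees C compound exposure. Medium: phenol-red-free DMEM, 10% FBS. Values from fitted concentration-response curves.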
# KB-3-1 cytotox: qHTS assay for MDR1-selective chemotherapeutics: Primary screen using the parental adenocarcinoma cell KB-3-1; AID 1347075, 2019; 400,000 compounds, 1.4% hits; Potency, µM (highest dose often 46.1 µM), hits mostly cytotoxic; KB-3-1 viability, CellTiter-Glo ATP luminescence, 72 h; note: nearly all actives have a fitted effect of over 60% in size
#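 Viability of parental KB-3-1 cells, measured by CellTiter-Glo luminescence, followed a 72 h incubation at 37 °C with pinned compounds in phenol-red-free DMEM containing 10% FBS.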
# Hits are given with their value; - = inactive; ? = inconclusive; . = not tested or not shown; [ ] = remark or other dose. Calls come from the whole dose curve; as a rule, active = well fitted curve in the direction sought with a large enough effect; inconclusive = small, poorly fitted or top-dose-only effect, or another doubt; inactive = no such curve, though single readings can be large; an effect the other way counts as inactive or inconclusive.
SMILES,HT1080 IDH1KD tx,MCF10A rereplic,SW480 rerep,HT1080NT lethal,KB-V1 MDR tox,KB-3-1 cytotox
COC(=O)c1c(NC(=O)CC2Nc3cc(C)c(C)cc3NC2=O)sc(C)c1C (centres undefined),-,-,?,-,?,-
O=S(=O)(NCC(c1ccco1)N1CCN(c2ccccc2)CC1)c1cc(F)ccc1F (centres undefined),.,.,.,.,-,-
CCCCCC(=O)N1C[C@H](n2cc(-c3ccc(F)cc3)nn2)[C@@H](O)C[C@@H]1c1ccc(Cl)cc1,?,.,.,16µM,?,?
O=C(Nc1ccccc1)c1ccccc1OCc1ccc(S(=O)(=O)N2CCOCC2)cc1,-,-,-,-,-,-
COc1ccc(N2CCN(C(=O)C3CCC(Cn4c(=S)[nH]c5ccccc5c4=O)CC3)CC2)cc1 (centres undefined),-,-,?,-,2.91µM,18.4µM
COC(=O)c1ccccc1NC(=O)C1CC(c2ccccc2O)=NO1 (centres undefined),?,-,-,-,-,-
Cc1ccccc1C1N=C2Oc3ccccc3C=C2C(=O)N1 (centres undefined),-,.,.,-,4.11µM,7.31µM
CC(C)(C)c1ccc(/C=C2\Oc3cc(O)ccc3C2=O)cc1,?,20.6µM,20.6µM,?,-,16.4µM
CC(=O)Nc1ccc(NC(=O)C2Cc3c(-c4ccco4)ccnc3O2)cc1 (centres undefined),-,.,.,-,-,-
NS(=O)(=O)c1ccc(CCNC(=O)CSc2nc3ccccc3c(=O)n2CCN2CCOCC2)cc1,-,-,-,-,-,-
Cc1cc(O)c(NC(=S)NC(=O)c2ccc(-c3ccc(Cl)cc3)o2)cc1C,?,16.4µM,-,?,-,-
CC(C)=CCn1c2ccc(NC(=O)Nc3ccc(N(C)C)cc3)cc2c(=O)n1C,?,.,.,-,-,-
COc1cc(/C=N/OCC(=O)NC23CC4CC(CC(C4)C2)C3)ccc1OCc1ccccc1,?,20.6µM,?,-,?,?
CCOC(=O)Cn1c(=O)n(-c2ccccc2OC)c2nc(-c3ccccc3)nc(C(N)=O)c21,.,.,.,.,?,-
COCCNC(=O)C(=O)NCC(c1cccnc1)N1CCN(c2ccccc2OC)CC1 (centres undefined),.,.,.,.,-,-
CCCn1c(=N)c(S(=O)(=O)c2ccc(F)cc2)cc2c(=O)n3ccccc3nc21,-,?,?,-,-,-
COc1ccc(-c2cccc(NS(=O)(=O)c3ccc([N+](=O)[O-])cc3)c2)nn1,-,-,-,-,13µM,-
COc1ccc(/C=C\C(=O)c2c(O)ccc3c(C)cc(=O)oc23)cc1,?,?,-,?,?,23µM
O=C(NC(C(=O)N/N=C/c1c2ccccc2cc2ccccc12)c1n[nH]c(=O)c2ccccc12)c1ccccc1 (centres undefined),-,2.1µM,8.2µM,-,-,-
Cc1ccc(NC(=O)C2CCCN2C(=O)c2cccs2)cc1C (centres undefined),-,-,-,-,-,-
O=C(Nc1nc(-c2ccccc2)cs1)C1CCCCN1S(=O)(=O)c1ccccc1 (centres undefined),?,-,-,?,?,-
CC(=O)/C(=N\Nc1ccccc1Cl)Sc1nnc(-c2ccccc2)n1-c1ccccc1,-,-,-,-,-,-
O=C(Nc1ccc2c(c1)OCO2)C1CC1,-,-,-,-,-,-
O=C(CCC(=O)N1CCCc2ccccc21)N1CCN(S(=O)(=O)c2ccccc2)CC1,-,-,-,-,?,-
O=C(CCl)Nc1cccc(S(=O)(=O)NC2=NCCCCC2)c1,?,?,-,3.7µM,?,?
SMILES,HT1080 IDH1KD tx,MCF10A rereplic,SW480 rerep,HT1080NT lethal,KB-V1 MDR tox,KB-3-1 cytotox
Cc1cc(C)cc(NC(=S)NCCN2CCOCC2)c1,-,?,-,-,-,-
O=C(NCCc1ccccc1)c1cc(-c2ccccc2)c(N2CCOCC2)s1,-,?,-,-,-,-
CCCC(=O)Nc1c2c(nn1-c1ccc(OC)cc1)CS(=O)(=O)C2,-,-,-,-,-,-
COc1ccc2c(c1)C(C)=CC(C)(C)N2S(=O)(=O)c1ccc(C)cc1,0.92µM,?,13µM,0.92µM,2.6µM,2.1µM
Cc1c(C(=O)Nc2ccccc2N2CCN(C)CC2)oc2ccc(F)cc12,-,?,?,-,?,16.4µM
Cc1nn2cc(-c3cccc(Cl)c3)cnc2c1Cl,?,9.2µM,6.5µM,-,5.8µM,13µM
CCc1ccc2nc3n[nH]c(N)c3cc2c1,-,-,-,-,11.6µM,?
Cc1ccc(Cl)cc1N1CCN(C(=O)c2cc3c(=O)n(C)c4ccccc4c3n2C)CC1,-,-,-,-,2.6µM,?
C[C@@]12C(=O)Nc3ccc(F)cc3C(=O)N1[C@H]1c3cc(Cl)ccc3OC[C@@H]1[C@@H]2c1ccccc1,?,18µM,21µM,?,-,?
COc1cc2c(-c3cc(Br)ccc3O)nc3c(c(C)nn3-c3ccccc3)c2cc1OC,.,.,.,.,-,-
Cc1ccccc1C(=O)OCC(=O)N(C)c1ccccc1,-,-,-,-,-,?
Cc1onc(-c2c(F)cccc2Cl)c1C(=O)NC(=S)NC1CCS(=O)(=O)C1 (centres undefined),-,-,-,-,23µM,-
Cc1sc2ncnc(N/N=C/c3cccc(O)c3)c2c1C,?,-,-,?,-,-
COCCCNC(=S)Nc1cc2oc3ccccc3c2cc1OC,11.6µM,9.2µM,11.6µM,2.31µM,?,?
CCOc1ccc(NC(=O)c2nc(S(=O)(=O)Cc3ccc(C)cc3)ncc2Cl)cc1,.,.,.,.,-,?
CC1CCN(CCCCOc2ccc([N+](=O)[O-])cc2)CC1,-,-,-,-,-,-
CCCCn1c(NC(=S)Nc2ccccc2)nc2ccccc21,?,?,16µM,18µM,?,?
Cc1ccc(C)c(C(=O)NC(C)CCc2ccccc2)c1 (centres undefined),-,-,-,-,-,-
Cc1c(C(=O)Nc2ccccc2Cl)sc2ncnc(N(C)C3CCCCC3)c12,.,.,.,.,-,-
Cc1ccc(-c2cc(C(=O)NN=C3CCCC3)c3ccccc3n2)cc1,-,-,-,-,-,-
CC1CCN(c2oc(-c3cccc4ccccc34)nc2C#N)CC1,-,10µM,-,-,-,-
CC(C)(C)n1nnnc1C(c1cccnc1)N(Cc1ccccc1)Cc1ccco1 (centres undefined),-,-,-,-,?,-
COc1ccc(C(=O)NNC(=S)NC(=O)c2ccc(OC)cc2)cc1,?,?,-,?,-,?
CC1(C)OC(=O)C(=Cc2ccc(-c3ccc(S(N)(=O)=O)cc3)o2)C(=O)O1,?,18µM,?,?,-,-
COc1ccc(C(=O)Nc2ccccc2[N+](=O)[O-])cc1S(=O)(=O)N1CCOCC1,-,?,18µM,-,.,.
Cc1ccc(C(=O)NC2CCCC2)cc1S(=O)(=O)N1CCCCC1,-,-,-,-,-,-
